# Mdm2-MdmX inh – human Mdm2/MdmX binding inhibition | hit rate 3% among 330,000 | O15151+Q00987 | SaOS-2 split-luciferase Mdm2/MdmX complementation, luminescence | inhibition, % at 8 µM;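 active = inhibition of at least 50% at 8 µM in the primary screen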
# Target sequence (O15151 whole entry, looked up): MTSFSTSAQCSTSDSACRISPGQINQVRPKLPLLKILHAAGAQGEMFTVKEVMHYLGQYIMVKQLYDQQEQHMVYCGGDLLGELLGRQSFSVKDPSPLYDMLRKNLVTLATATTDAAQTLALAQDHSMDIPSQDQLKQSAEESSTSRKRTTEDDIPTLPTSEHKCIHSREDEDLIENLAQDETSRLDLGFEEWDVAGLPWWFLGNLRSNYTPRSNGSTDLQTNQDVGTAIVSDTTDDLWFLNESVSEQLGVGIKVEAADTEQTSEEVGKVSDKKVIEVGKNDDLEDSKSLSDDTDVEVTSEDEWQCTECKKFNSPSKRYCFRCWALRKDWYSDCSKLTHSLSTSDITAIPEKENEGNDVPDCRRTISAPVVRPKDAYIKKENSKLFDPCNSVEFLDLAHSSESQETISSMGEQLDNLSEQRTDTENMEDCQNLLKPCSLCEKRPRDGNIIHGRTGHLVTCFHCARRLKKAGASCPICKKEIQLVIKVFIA
# Target sequence (Q00987 whole entry, looked up): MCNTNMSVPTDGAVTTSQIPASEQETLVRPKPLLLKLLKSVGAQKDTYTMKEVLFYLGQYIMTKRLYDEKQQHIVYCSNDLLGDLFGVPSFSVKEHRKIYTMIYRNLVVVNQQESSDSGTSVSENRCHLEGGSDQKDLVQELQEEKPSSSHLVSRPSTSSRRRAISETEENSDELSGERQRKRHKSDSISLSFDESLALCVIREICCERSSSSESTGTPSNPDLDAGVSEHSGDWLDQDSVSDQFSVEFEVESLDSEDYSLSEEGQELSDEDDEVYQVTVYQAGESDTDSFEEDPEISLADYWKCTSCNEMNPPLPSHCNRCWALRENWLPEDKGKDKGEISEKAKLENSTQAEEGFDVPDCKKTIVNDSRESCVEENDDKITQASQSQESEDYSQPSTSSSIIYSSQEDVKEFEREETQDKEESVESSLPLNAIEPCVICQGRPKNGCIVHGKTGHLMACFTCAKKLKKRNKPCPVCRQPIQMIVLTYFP
# Bfl-1 A1 inh – inhibitors of the anti-apoptotic protein A1, read as caspase activation; caspase activation, % (concentration not given with the values); MEF A1-2A-BIM cells, Caspase-Glo 3/7 luminescence, 3 h; percent of clofoctol response, vehicle zero; hit rate 0.066% among 330,000;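 active = over half of replicate activation scores above 10%, or exactly half above 10 with the replicate mean above 10; inconclusive = replicate mean below 10 yet half the replicates above 10; inactive = over half of replicates below 10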
# Beta cell apopt – beta cell apoptosis inhibition. INS-1E cytokine-induced death, ATP luminescence, 48 h; percent of positive-control rescue, neutral wells zero. protection from apoptosis, % (no concentration beside the values). hit rate 0.8% among 300,000. AID 435005;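 active = Every replicate reaches about 75%, or at least half do and their mean reaches it too, limit read from the data; inconclusive = At least half of replicates reach the limit but their mean does not; inactive = Under half of replicates reach the limit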;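 also: 0% = cytokine-treated negative control wells and 100% = positive control rescue; higher means more ATP so stronger rescue from cytokine killing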
# aSyn UTR inh – 5' untranslated region of α-synuclein, MLPCN primary screen | alpha-synuclein 5'UTR reporter, inhibitor activity | inhibition, % (tested at 7.5 µM) | hit rate 0.82% among 300,000 | AID 1813; in the data active = inhibition above about 60%; inconclusive = no clear call, values can overlap the other calls;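 also: H4 neuroglioblastoma cells stably carrying SNCA 5'UTR luciferase fusion; 0% = DMSO wells and 100% = positive control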
# CSC inhib – cancer stem cell inhibition; inhibition, % at 7.5 µM; AID 2717; cancer stem cell-like cells viability, luminescence; hit rate 1.1% among 300,000; in the data active = inhibition above about 75%; inconclusive = no clear call, values can overlap the other calls; tested in HMLE shEcad cells
# Mdm2-MdmX conf – confirmation of human Mdm2/MdmX interaction inhibitors; shares compounds with Mdm2-MdmX inh; Mdm2-MdmX binding, luminescent assay; inhibition, % at 8 µM; hit rate 55% among 10,000; AID 489028; in the data active = inhibition above about 40%
# Full FLuc ctr – full-length luciferase inhibition in Mdm2/MdmX counter-screen; shares compounds with Mdm2-MdmX inh; SaOS-2 full-length luciferase counterscreen, luminescence; inhibition, % at 8 µM; hit rate 77% among 6,200; AID 504607;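 active = mean inhibition at 8 µM reaching about 37%, which flags the compound as non-specific, limit read from the data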;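 also: p53-null SaOS-2 cells with luciferase driven by a doxycycline-inducible promoter; compound on cells about two nights before reading with doxycycline added after day one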
# Numbers without * were called inactive; ? = inconclusive; / = not tested or not shown. Only some compounds are listed: those with a hit (about 4.1% of all), similar ones and a draw of the others.
SMILES,Mdm2-MdmX inh,Bfl-1 A1 inh,Beta cell apopt,aSyn UTR inh,CSC inhib,Mdm2-MdmX conf,Full FLuc ctr
COc1ccc(C(=O)NC(=S)N2C[C@H]3C[C@H](C2)c2cccc(=O)n2C3)cc1,-20,1,-2,-8,-7,/,/
CC(=O)O[C@H]1C(=O)[C@@]2(C)C([C@H](OC(=O)c3ccccc3)[C@]3(O)C[C@H](OC(=O)[C@H](O)[C@@H](NC(=O)Cc4ccccc4)c4ccccc4)C(C)=C1C3(C)C)[C@]1(OC(C)=O)CO[C@@H]1C[C@@H]2O (stereo not given in full),66*,2,5,93*,-6,66*,42*
CNc1ccc2nc3ccccc3[n+](C)c2c1,83*,0,93*,46,24,50*,9
C=C1C(=O)O[C@@H]2C[C@@H](C)[C@@H]3C=CC(=O)[C@@]3(C)[C@@H](OC(=O)CC(=O)O[C@H]3[C@@H]4C(=C)C(=O)O[C@@H]4C[C@@H](C)[C@@H]4C=CC(=O)[C@]43C)[C@H]12,97*,-2,132*,116*,122*,100*,4
CN(C)C1C(=O)C(C(N)=O)=C(O)C2(O)C(=O)C3=C(O)c4c(O)cccc4C(C)(O)C3C(O)C12 (stereo not given),15,0,-2,20,0,/,/
CCn1c(=O)cc(SCC(=O)N2CCC3(CC2)OCCO3)c2ccccc21,53*,1,-1,-34,-1,39,/
Clc1ccc2c(c1)C(OC1CN3CCC1CC3)c1ccccc1CS2 (stereo not given),64*,0,-22,-22,12,39,61*
COC(=O)C(O)(c1ccc(N(C)C(=O)c2cccs2)cc1)C(F)(F)F (stereo not given),22,-1,/,-14,16,/,/
CCCC[C@@H](C)C[C@@H](C)C(=O)N(C)[C@@H](CC(C)C)C(=O)N[C@H](C(=O)N(C)[C@H](C(=O)N1C[C@@H](O)C[C@H]1C(=O)N1C(=O)C=C[C@@H]1C)C(C)C)C(C)OC(C)=O (stereo not given in full),95*,/,/,/,/,97*,55*
C=C(C=O)C[C@@H]1C[C@H](O)C2OC3C[C@]4(C)OC5/C=C\CC6OC7C(CC=CCC6OC5CCCC4OC3CC2O1)OC1CC2OC3CC(=O)OC3C[C@@H](C)C[C@@]2(C)OC1C[C@@H]7C (stereo not given in full),100*,/,124*,113*,104*,95*,0
CCS(=O)(=O)Nc1cccc(C(=C2CCCCC2)c2cnc[nH]2)c1,13,-1,-2,/,-3,/,/
Cc1cc([N+](=O)[O-])c2ccccc2[n+]1[O-],99*,0,115*,127*,32,100*,51*
CN1CCN(CCOC2c3ccccc3CSc3ccc(Cl)cc32)CC1 (stereo not given),33,1,16,-22,16,/,/
Cn1c(=O)n(CC(=O)N2CCC3(CC2)OCCO3)c(=O)c2ccccc21,14,0,-1,-11,-5,/,/
CNc1ccc2oc(C[C@H]3O[C@@]4(CC[C@H]3C)O[C@H]([C@H](C)C(=O)c3ccc[nH]3)[C@H](C)C[C@H]4C)nc2c1C(=O)O,100*,1,109*,117*,106*,98*,52*
Cc1ccccc1[N+](=O)[O-],-12,0,5,/,-13,/,/
C/C(=C\c1ccc(N(C)C)cc1)[N+](=O)[O-],100*,0,/,-8,0,31,/
Cc1ccc(C(=O)N[C@@H](C)CN2C3=NC[C@H](Cc4ccccc4)N3C[C@H]2Cc2ccc(O)cc2)cc1Br,98*,0,1,-15,30,58*,57*
Cc1ccc(S(=O)(=O)c2nc(-c3ccccc3Cl)oc2N(C)C2CCN(C)CC2)cc1,72*,1,7,/,41,8,/
COC(=O)c1ccc(NC(=O)CSc2nc3ccc(N4C(=O)C5C6C=CC(C6)C5C4=O)cc3s2)cc1 (stereo not given),69*,0,5,-12,32,23,/
O=C1NC(=O)C(=Cc2ccc(-c3ccc(Cl)cc3)o2)C(=O)N1,53*,1,4,-21,47,6,/
Cc1ccc(C(=O)N[C@@H](C)CN2C3=NC[C@@H](Cc4ccccc4)N3C[C@H]2Cc2ccc(O)cc2)cc1Br,69*,1,6,5,23,33,/

# From PubChem BioAssay
